Data reported in PubChem BioAssay (NCATS).
Inconclusive results are not listed. Calls of active or inactive are those of the source. Calls come from the whole dose curve; as a rule, active = well fitted curve in the direction sought with a large enough effect; inconclusive = small, poorly fitted or top-dose-only effect, or another doubt; inactive = no such curve, though single readings can be large; an effect the other way counts as inactive or inconclusive.

Legend:
[1] = qHTS of pediatric cancer cell lines to identify multiple opportunities for drug repurposing: Primary screen for MG 63 (6-TG R) cells (AID 1347105); note: nearly all actives have a fitted effect of over 50% in size
Summary of the method: (§1)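 Cells plated at 500-1,000/well in growth medium, compounds added after 5 h. MIPE tested at 11 points (from 0.78 nM), NPC at 8 points (from 0.59 nM). CellTiter-Glo luminescence after 48 h; concentration-response curves from primary screen.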

[2] = qHTS of pediatric cancer cell lines to identify multiple opportunities for drug repurposing: Primary screen for control Hh wild type fibroblast cells (AID 1347106);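 note: series mostly up to about 46 µM; a drop in luminescence marks cytotoxicity and a rise apparent proliferation; nearly all actives have a fitted effect of over 55% in size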
Summary of the method: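 Cells (500-1,000/well) in growth media were settled 5 h at 37 degrees C, then given compounds for 48 h. Viability was read as CellTiter-Glo luminescence. Primary runs used MIPE at 11 points (0.78 nM-46 µM) and NPC at 8 points (0.59 nM-46 µM); follow-ups used 11 points.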

[3] = qHTS of pediatric cancer cell lines to identify multiple opportunities for drug repurposing: Primary screen for Rh30 cells (AID 1347107); note: series mostly up to about 46 µM; nearly all actives have a fitted effect of over 75% in size
Summary of the method: (§2)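 Cells (500-1,000/well) rested 5 h, then received compounds for 48 h; metabolically active cells were measured by CellTiter-Glo luminescence. Final concentrations spanned up to 46 µM (MIPE, 11-point) or 0.59 nM-46 µM (NPC, 8-point) in primary screens, 11-point in follow-ups.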

[4] = qHTS of pediatric cancer cell lines to identify multiple opportunities for drug repurposing: Primary screen for Rh41 cells (AID 1347108);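 note: series mostly up to about 46 µM; luminescence drop marks cytotoxic hits; nearly all actives have a fitted effect of over 70% in size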
Summary of the method: as §1

[5] = qHTS of pediatric cancer cell lines to identify multiple opportunities for drug repurposing: Primary screen for RD cells (AID 1347104); note: nearly all actives have a fitted effect of over 55% in size
Summary of the method: as §1

[6] = qHTS of pediatric cancer cell lines to identify multiple opportunities for drug repurposing: Primary screen for OHS-50 cells (AID 1347103); note: potency is the fitted concentration of half-maximal effect; nearly all actives have a fitted effect of over 40% in size
Summary of the method: as §2

Measured: Potency

COCCCC/C(=N\OCCN)c1ccc(C(F)(F)F)cc1
inactive: [1] | [2] | [3] | [4]

CCCCOCCOCCOCc1cc2c(cc1CCC)OCO2
not listed: [6]
inactive: all other assays above

CC(=O)[C@@]1(O)CC[C@H]2[C@@H]3CCC4=CC(=O)CC[C@]4(C)[C@H]3CC[C@@]21C
not listed: [6]
inactive: all other assays above

CNCCCN1c2ccccc2CCc2ccccc21
active: [6] 15.5 µM
inactive: [2] | [3] | [4]

CCN(CC)CCOCCOC(=O)C1(c2ccccc2)CCCC1
inactive: [1] | [2] | [3] | [4]

CN(C)CC/C=C1\c2ccccc2COc2ccccc21
inactive: [1] | [2] | [3]
